Measured values taken from PubChem BioAssay (EPA / NIEHS).
“And” between values parts separate entries of the source, which are not always exact repeats. Equal entries are not always repeated. A structure can be active in one record and inactive in another. The source made the active and inactive calls. How the source made its calls: active means hit-call score of the fitted dose curve at least 0.9, where 1 is the maximum; inactive means score below 0.9.

Read-out: Interleukin-8 (IL8), CXCL8 (gene 3576)
Experiment: BSK_LPS_IL8: BioMAP Diversity Plus: LPS Assay for Interleukin-8 (IL8) Biomarker Activity (AID 2283078)
Conditions: primary human HUVEC with PBMC; actives raise or lower the signal
Procedure, shortened: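 In this LPS system, chemical-treated human umbilical vein endothelium/PBMC co-cultures were harvested at 24 h for IL-8 ELISA.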

| Compound | outcome | AC50 |
| --- | --- | --- |
| O=C(O)C(F)(F)C(F)(F)C(F)(F)C(F)(F)F | inactive | – |
| OCC(F)(F)C(F)(F)C(F)(F)C(F)(F)C(F)(F)C(F)(F)F | inactive | – |
| C=C(C)C(=O)OCCC(F)(F)C(F)(F)C(F)(F)C(F)(F)C(F)(C(F)(F)F)C(F)(F)F | inactive | – |
| O=P(O)(O)OCCC(F)(F)C(F)(F)C(F)(F)C(F)(F)C(F)(F)C(F)(F)F | inactive | – |
| O=S(=O)(OCC(F)F)C(F)(F)F | inactive | – |
| O=C(CC(=O)C(F)(F)C(F)(F)F)C(F)(F)F | inactive | – |
| C=CC(=O)OCC(F)(F)C(F)(F)C(F)(F)C(F)(F)COC(=O)C=C | – | 19.2 µM (active) and 16.7 µM (active) |
| CCCCCCCCC(F)(F)C(F)(F)C(F)(F)C(F)(F)C(F)(F)C(F)(F)F | inactive | – |
| N=C(N)C(F)(F)C(F)(F)C(F)(F)C(F)(F)C(F)(F)C(F)(F)C(F)(F)F | inactive | 46.8 µM (active) |
| O=C(O)C(F)(F)C(F)(F)F | inactive | – |
| FC(F)(I)C(F)(F)C(F)(F)C(F)(F)I | inactive | – |
| FC(F)(F)C(F)(F)C(F)(F)C(F)(F)C(F)(F)C(F)(F)C(F)(F)C(F)(F)F | inactive | – |
| FC(F)(F)C(F)(F)C(F)(F)N(C(F)(F)C(F)(F)C(F)(F)F)C(F)(F)C(F)(F)C(F)(F)F | inactive | – |
| FC(F)(F)C(F)(F)CNCC(F)(F)C(F)(F)F | inactive | – |
| FC(F)(F)C(F)(F)C(F)(F)C(F)(F)C(F)(F)C(F)(F)CCS | inactive | – |
| O=C(O)C(F)(F)C(F)(F)C(F)(F)F | inactive | – |
| O=C(O)C(F)(F)C(F)(F)C(F)(F)C(F)(F)C(F)(F)C(F)(F)C(F)(F)C(F)(F)Cl | – | 5.95 µM (active) and 40.1 µM (active) |
| O=C(O)C(F)(OC(F)(F)C(F)(OC(F)(F)C(F)(OC(F)(F)C(F)(F)C(F)(F)F)C(F)(F)F)C(F)(F)F)C(F)(F)F (stereo not given) | inactive | – |

| Compound | outcome | AC50 |
| --- | --- | --- |
| FC(F)(Br)C(F)(F)C(F)(F)C(F)(F)C(F)(F)C(F)(F)Br | inactive | – |
| O=C(O)C(F)(F)C(F)(F)C(F)F | inactive | – |
| O=C(O)C(F)(OC(F)(F)C(F)(OC(F)(F)C(F)(F)C(F)(F)F)C(F)(F)F)C(F)(F)F (stereo not given) | inactive | – |
| CCCCC(CC)COP(=O)(O)OCC(CC)CCCC (stereo not given) | inactive | – |
| C=CC(F)(F)C(F)(F)C(F)(F)C(F)(F)C(F)(F)C(F)(F)C(F)(F)C(F)(F)F | inactive | – |
| COC(=O)CCC(F)(F)C(F)(F)C(F)(F)C(F)(F)F | inactive | – |
| C=CC(=O)OCC(F)(F)C(F)(F)C(F)(F)C(F)(F)C(F)(F)C(F)(F)C(F)(F)F | inactive | – |
| FC(F)(F)C(F)(F)C(F)(F)C(F)(F)C(F)(F)C(F)(F)CC1CO1 (stereo not given) | inactive | – |
| FC(F)(F)C(F)(F)C(F)(F)C(F)(F)C(F)(F)C(F)(F)C(F)(F)C(F)(F)CCS | inactive | – |
| OCC(F)(F)C(F)(F)C(F)(F)C(F)(F)C(F)(F)C(F)F | inactive | – |
| FC1CC(F)(F)C(F)(F)C1(F)F (stereo not given) | inactive | – |
| FC(F)(F)C(F)(F)C(F)(F)CI | inactive | 1.84 µM (active) |
| NC(=O)C(F)(F)C(F)(F)C(F)(F)C(F)(F)F | inactive | – |
| C=CC(F)(F)C(F)(F)C(F)(F)C(F)(F)C(F)(F)C(F)(F)C(F)(F)C(F)(F)C=C | inactive | – |
| OCC(F)(F)C(F)(F)C(F)(F)C(F)F | inactive | – |
| OCC(F)(F)C(F)(F)C(F)(F)F | inactive | – |
| OCCCC(F)(F)C(F)(F)C(F)(F)F | inactive | – |
| O=S(=O)(OCCOC(F)(F)F)C(F)(F)F | inactive | – |

Read-out: not listed separately
Experiment: BSK_LPS_SRB: Viability Assessment in the BioMAP Diversity Plus: LPS Assay (AID 2283079);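 further: total protein by sulforhodamine B absorbance as a cytotoxicity measure; measured one day after compound addition; fitted in both directions against DMSO so loss or gain of signal counts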
Conditions: primary human HUVEC with PBMC
Procedure, shortened: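 Cytotoxicity endpoint in human endothelial–PBMC co-culture: 24 h exposure, then SRB (0.1%) staining, 560 nm read.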

| Compound | outcome | AC50 |
| --- | --- | --- |
| O=C(O)C(F)(F)C(F)(F)C(F)(F)C(F)(F)F | inactive | – |
| OCC(F)(F)C(F)(F)C(F)(F)C(F)(F)C(F)(F)C(F)(F)F | inactive | – |
| C=C(C)C(=O)OCCC(F)(F)C(F)(F)C(F)(F)C(F)(F)C(F)(C(F)(F)F)C(F)(F)F | inactive | – |
| O=P(O)(O)OCCC(F)(F)C(F)(F)C(F)(F)C(F)(F)C(F)(F)C(F)(F)F | inactive | – |
| O=S(=O)(OCC(F)F)C(F)(F)F | inactive | – |
| O=C(CC(=O)C(F)(F)C(F)(F)F)C(F)(F)F | inactive | – |
| C=CC(=O)OCC(F)(F)C(F)(F)C(F)(F)C(F)(F)COC(=O)C=C | – | 45.3 µM (active) and 43.4 µM (active) |
| CCCCCCCCC(F)(F)C(F)(F)C(F)(F)C(F)(F)C(F)(F)C(F)(F)F | inactive | – |
| N=C(N)C(F)(F)C(F)(F)C(F)(F)C(F)(F)C(F)(F)C(F)(F)C(F)(F)F | inactive | 55.1 µM (active) |
| O=C(O)C(F)(F)C(F)(F)F | inactive | – |
| FC(F)(I)C(F)(F)C(F)(F)C(F)(F)I | inactive | – |
| FC(F)(F)C(F)(F)C(F)(F)C(F)(F)C(F)(F)C(F)(F)C(F)(F)C(F)(F)F | inactive | – |
| FC(F)(F)C(F)(F)C(F)(F)N(C(F)(F)C(F)(F)C(F)(F)F)C(F)(F)C(F)(F)C(F)(F)F | inactive | – |
| FC(F)(F)C(F)(F)CNCC(F)(F)C(F)(F)F | inactive | – |
| FC(F)(F)C(F)(F)C(F)(F)C(F)(F)C(F)(F)C(F)(F)CCS | inactive | – |
| O=C(O)C(F)(F)C(F)(F)C(F)(F)F | inactive | – |
| O=C(O)C(F)(F)C(F)(F)C(F)(F)C(F)(F)C(F)(F)C(F)(F)C(F)(F)C(F)(F)Cl | – | 48.4 µM (active) and 47.2 µM (active) |
| O=C(O)C(F)(OC(F)(F)C(F)(OC(F)(F)C(F)(OC(F)(F)C(F)(F)C(F)(F)F)C(F)(F)F)C(F)(F)F)C(F)(F)F (stereo not given) | inactive | – |

| Compound | outcome | AC50 |
| --- | --- | --- |
| FC(F)(Br)C(F)(F)C(F)(F)C(F)(F)C(F)(F)C(F)(F)Br | inactive | – |
| O=C(O)C(F)(F)C(F)(F)C(F)F | inactive | – |
| O=C(O)C(F)(OC(F)(F)C(F)(OC(F)(F)C(F)(F)C(F)(F)F)C(F)(F)F)C(F)(F)F (stereo not given) | inactive | – |
| CCCCC(CC)COP(=O)(O)OCC(CC)CCCC (stereo not given) | inactive | – |
| C=CC(F)(F)C(F)(F)C(F)(F)C(F)(F)C(F)(F)C(F)(F)C(F)(F)C(F)(F)F | inactive | – |
| COC(=O)CCC(F)(F)C(F)(F)C(F)(F)C(F)(F)F | inactive | – |
| C=CC(=O)OCC(F)(F)C(F)(F)C(F)(F)C(F)(F)C(F)(F)C(F)(F)C(F)(F)F | inactive | – |
| FC(F)(F)C(F)(F)C(F)(F)C(F)(F)C(F)(F)C(F)(F)CC1CO1 (stereo not given) | inactive | – |
| FC(F)(F)C(F)(F)C(F)(F)C(F)(F)C(F)(F)C(F)(F)C(F)(F)C(F)(F)CCS | inactive | – |
| OCC(F)(F)C(F)(F)C(F)(F)C(F)(F)C(F)(F)C(F)F | inactive | – |
| FC1CC(F)(F)C(F)(F)C1(F)F (stereo not given) | inactive | – |
| FC(F)(F)C(F)(F)C(F)(F)CI | inactive | – |
| NC(=O)C(F)(F)C(F)(F)C(F)(F)C(F)(F)F | inactive | – |
| C=CC(F)(F)C(F)(F)C(F)(F)C(F)(F)C(F)(F)C(F)(F)C(F)(F)C(F)(F)C=C | inactive | – |
| OCC(F)(F)C(F)(F)C(F)(F)C(F)F | inactive | – |
| OCC(F)(F)C(F)(F)C(F)(F)F | inactive | – |
| OCCCC(F)(F)C(F)(F)C(F)(F)F | inactive | – |
| O=S(=O)(OCCOC(F)(F)F)C(F)(F)F | inactive | – |
